Compound activity from PubChem BioAssay.
NPR1 activator: GC-A (human) enzyme activation. P16066. HEK293 GC-A cells, cGMP TR-FRET, EC30 ANP; 0% at EC30 ANP, 100% saturating ANP. activation, % at 10 µM. hit rate 0.14% among 370,000; in the data active means activation above about 40%
APOBEC3G inh: inhibitors of human APOBEC3G DNA deaminase; Q9HC16; recombinant A3G, ssDNA deamination FAM/TAMRA fluorescence; inhibition, % at 20 µM; hit rate 0.28% among 330,000;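 active means inhibition of at least 40% at 20 µM, with no more than 30% in the related APOBEC3A deaminase screen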;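 further: plate controls were DMSO wells with A3G for no effect and wells lacking A3G enzyme for full effect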
Neddyl block: blocks human cullin neddylation; TR-FRET cullin neddylation, biochemical; inhibition, % at 25 µM; hit rate 0.58% among 360,000; AID 651699; P61081+Q13564; in the data active means inhibition above about 36%
PfGluPho inh: PfG6PD (Plasmodium falciparum) enzyme inhibition | hit rate 0.78% among 350,000 | AID 504690 | inhibition, % at 20 µM | PfGluPho enzyme, NADPH resazurin-diaphorase fluorescence;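 active means inhibition reaching at least a set limit at 20 µM in the primary screen, cut at about 59% in these data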;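 further: 0% = DMSO wells with substrate and 100% = DMSO wells lacking glucose-6-phosphate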
APOBEC3A inh: inhibitors of human APOBEC3A DNA deaminase; P31941; inhibition, % at 20 µM; hit rate 0.41% among 330,000; recombinant A3A, FAM/TAMRA ssDNA deamination fluorescence; AID 493011;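 active means at least 40% inhibition at 20 µM here, with at most 30% in a related deaminase screen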;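 further: plate controls were A3A with DMSO for no effect and wells lacking A3A enzyme for full effect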
NPR2 activator: GC-B (human) receptor activation; HEK293-GC-B cells, CNP EC30, cGMP TR-FRET; 0% at EC30 CNP, 100% saturating CNP; activation, % at 10 µM; AID 1920062; hit rate 0.11% among 370,000; P20594;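 active means activation at 10 µM reaching about 35% in either raw or pattern-adjusted values, limit read from the data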
Target sequence (P20594 whole entry, looked up): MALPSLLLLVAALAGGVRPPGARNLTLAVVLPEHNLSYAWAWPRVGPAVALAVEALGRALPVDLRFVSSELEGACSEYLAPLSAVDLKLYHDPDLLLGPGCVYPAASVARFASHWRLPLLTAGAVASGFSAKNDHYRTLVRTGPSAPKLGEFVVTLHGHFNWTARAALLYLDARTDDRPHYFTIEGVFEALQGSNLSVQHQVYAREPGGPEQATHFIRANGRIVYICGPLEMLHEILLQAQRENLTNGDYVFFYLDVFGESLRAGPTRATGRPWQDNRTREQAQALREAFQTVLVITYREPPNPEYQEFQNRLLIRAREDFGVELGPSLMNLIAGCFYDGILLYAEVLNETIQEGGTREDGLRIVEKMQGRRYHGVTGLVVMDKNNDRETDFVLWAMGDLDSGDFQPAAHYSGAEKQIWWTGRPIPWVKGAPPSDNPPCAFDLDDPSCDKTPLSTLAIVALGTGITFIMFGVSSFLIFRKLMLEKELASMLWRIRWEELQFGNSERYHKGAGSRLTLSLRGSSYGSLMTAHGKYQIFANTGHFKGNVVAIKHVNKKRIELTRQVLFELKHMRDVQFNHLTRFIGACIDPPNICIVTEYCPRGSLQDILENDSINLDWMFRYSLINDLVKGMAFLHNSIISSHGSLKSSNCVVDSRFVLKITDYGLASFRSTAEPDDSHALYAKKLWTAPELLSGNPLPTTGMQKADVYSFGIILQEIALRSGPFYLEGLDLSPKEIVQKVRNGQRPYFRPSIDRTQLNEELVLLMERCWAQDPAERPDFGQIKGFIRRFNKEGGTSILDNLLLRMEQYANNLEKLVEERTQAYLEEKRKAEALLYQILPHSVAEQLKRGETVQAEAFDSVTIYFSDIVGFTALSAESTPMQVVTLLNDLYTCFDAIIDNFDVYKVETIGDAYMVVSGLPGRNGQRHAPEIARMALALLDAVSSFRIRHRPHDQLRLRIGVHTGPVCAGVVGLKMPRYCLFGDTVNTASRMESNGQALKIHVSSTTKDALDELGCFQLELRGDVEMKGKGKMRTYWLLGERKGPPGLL
PfG6PD confirm: PfG6PD inhibition, single-dose confirmed. shares compounds with PfGluPho inh. inhibition, % at 20 µM. recombinant PfGluPho, NADPH-diaphorase-resazurin fluorescence. hit rate 34% among 2,400;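 active means inhibition of at least 50% at 20 µM in any single replicate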;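 further: 0% = DMSO with substrate and 100% = DMSO lacking glucose-6-phosphate substrate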
Diaphorase 10uM: inhibits diaphorase or oxidizes, flagging false PfG6PD hits; shares compounds with PfGluPho inh; diaphorase-coupled resazurin reduction, fluorescence, NADPH 10 uM; inhibition, % at 20 µM; hit rate 39% among 820; AID 504862;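 active means average inhibition reaching 50% or more with the compound at 20 µM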;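 further: resorufin red fluorescence formed as diaphorase reduces resazurin using NADPH; 0% = DMSO with enzyme and 100% = DMSO without enzyme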
Diaphorase 30uM: diaphorase inhibition or oxidation at 30 uM NADPH | shares compounds with PfGluPho inh | Diaphorase/resazurin coupled assay, resorufin fluorescence | inhibition, % at 20 µM | hit rate 29% among 820 | AID 504863;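 active means inhibition averaging 50% or more, tested at 20 µM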;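 further: 0% = DMSO with enzyme and 100% = DMSO wells lacking diaphorase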
Numbers without * were called inactive; nt = no result shown. The list is not random: actives were taken first. Their share in the collection is about 2%.

SMILES	NPR1 activator	APOBEC3G inh	Neddyl block	PfGluPho inh	APOBEC3A inh	NPR2 activator	PfG6PD confirm	others
CCc1ccc(Nc2n[n+](-c3ccccc3)c(-c3c(Cl)cccc3Cl)s2)cc1	2	-13	-20	80*	-4	1	34
CN(C)/C=C(/C(=O)c1ccc(Cl)c(Cl)c1)S(C)(=O)=O	0	-4	-3	-18	-2	-2	nt
O=C(CSc1nnc(SCC(=O)c2ccco2)s1)c1ccco1	-1	-4	-24	1	11	4	nt
O=C(NC1CCCCN(Cc2ccc(Cl)cc2)C1=O)c1cccs1 (stereo unspecified)	0	nt	nt	nt	nt	2	nt
Cn1c(=O)c2c([nH]c(=S)n2CCCc2ccccc2)n(C)c1=O	1	-7	-7	68*	-9	1	53*	Diaphorase 10uM=-34;Diaphorase 30uM=-26
COC(=O)[C@]1(Cc2ccccc2)NC=C(C(=O)c2ccccc2)[C@@H]1c1cccs1	-3	nt	nt	nt	nt	-10	nt
COc1cc(N)c2ncccc2c1SC	-2	nt	-6	66*	nt	-1	62*	Diaphorase 10uM=-9;Diaphorase 30uM=8
CC1(C)Cc2[nH]c(=S)c(C#N)cc2CO1	4	4	-2	63*	-2	2	30
CC1(OC(=O)CCc2ccccc2)C(=O)C=C2C=C(c3ccc(C#N)cc3)N(CCc3c[nH]c4ccccc34)C=C2C1=O (stereo unspecified)	0	-8	-12	79*	-4	-3	27
CC(C)C[C@@H]1NC(=O)[C@H]2C[C@@]3(C)c4ccccc4N[C@H]3N2C1=O	2	nt	nt	nt	nt	6	nt
COc1cccc(C(=O)Nc2ccc(Cl)c(C(F)(F)F)c2)c1	-3	-2	3	65*	11	-10	-15
O=C(C(=O)N1CCC(CNS(=O)(=O)c2ccccc2OC(F)(F)F)CC1)c1cccs1	1	nt	nt	nt	nt	1	nt
COC(=O)c1ccccc1C(=O)c1ccc2c(c1)NC(=O)CO2	-1	-6	8	68*	-2	-6	35
C#CCOCCOCCOCCNc1nc(N2CCN(C(=O)CCCCCCCCCCNC(=O)Cn3cc(CCCCCN)nn3)CC2)nc(N2CCN(C(=O)CCCCCCCCCCNC(=O)[C@H](CO)n3cc(CCCCCN)nn3)CC2)n1	nt	-4	-37	62*	-7	nt	21
COc1ccc(-c2nnc3n2N=C(c2cccc([N+](=O)[O-])c2)CS3)cc1	22	nt	nt	nt	nt	11	nt
COc1ccc(S(=O)(=O)/N=C2\C=C(Nc3ccc(O)cc3)C(=O)c3ccccc32)cc1	-13	-3	-81	109*	0	-8	52*	Diaphorase 10uM=40;Diaphorase 30uM=48
CC(=O)c1cccc(NC(=O)c2ccc(-c3ccccc3[N+](=O)[O-])o2)c1	3	-5	-15	61*	-2	3	22
Cc1[nH]n(-c2ccccc2)c(=S)c1C=Nc1cccc([N+](=O)[O-])c1	5	9	-28	110*	-4	-4	48
Cc1nnc(NC(=O)c2cccc(S(=O)(=O)N3CCCC3)c2)s1	2	0	3	-6	3	3	nt
COC(=O)CCC(=O)OC1(C)C(=O)C2=CN(C3CCCC3)C(c3ccc(OC)cc3)=CC2=C(Br)C1=O (stereo unspecified)	1	-6	-80	70*	-2	5	67*	Diaphorase 10uM=56*;Diaphorase 30uM=51*
CCCn1c(SCC(=O)NCc2ccc(OC)cc2)n[nH]c1=O	0	2	6	14	3	2	nt
O=C(N/N=C/c1cccc(Br)c1)C1CC(=O)N(c2ccccc2)C1 (stereo unspecified)	-1	-13	-9	73*	-4	-12	45
COc1ccc(-n2c(SCC(=O)c3ccc4ccccc4c3)nnc2-c2ccccc2)cc1	-3	nt	nt	nt	nt	-7	nt
CN(C(=O)[C@@H](C1CC1)[C@@H](O)c1ccc2ccccc2c1)c1ccccc1	-4	nt	nt	nt	nt	-1	nt
NC(=O)c1ccc(-c2ccc(Br)cc2)o1	-1	-2	-170	3	3	-6	nt
Nn1c(SCC(=O)Nc2cccc3ccccc23)nnc1-c1n[nH]c2c1CCC2	0	nt	nt	nt	nt	-7	nt
